In the library only some 8.9% were active in any assay of this set; here they are far more common.
KB-V1 cytotox = qHTS assay for MDR1-selective chemotherapeutics: Primary screen using the drug-selected MDR subline cells KB-V1. KB-V1 MDR cells viability, CellTiter-Glo, 72 h. Potency, µM (top dose mostly 46.1 µM), most hits filed as cytotoxic. actives 3.4% (n = 400,000). AID 1347076, 2019; further: potency means the concentration at half of the fitted maximal effect; on the % scale 0 is the no-effect control and ±100 the full control effect; nearly all actives have a fitted effect of over 60% in size
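Compound-treated KB-V1 multidrug-resistant cells, 72 h, 37 degrees C; viability by CellTiter-Glo. Fitted qHTS curves give the values.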
KB-3-1 tox = qHTS assay for MDR1-selective chemotherapeutics: Primary screen using the parental adenocarcinoma cell KB-3-1; Potency, µM (top dose mostly 46.1 µM), most hits filed as cytotoxic; actives 1.4% (n = 400,000); KB-3-1 viability, CellTiter-Glo ATP luminescence, 72 h; AID 1347075, 2019; further: potency means the concentration at half of the fitted maximal effect; on the % scale 0 is the no-effect control and ±100 the full control effect; nearly all actives have a fitted effect of over 60% in size
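Multi-concentration cytotoxicity screen in KB-3-1 cells grown in DMEM lacking phenol red with 10% FBS. After 72 h at 37 °C with compound, ATP-dependent luminescence was recorded.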
D3 ag = qHTS of D3 Dopamine Receptor Agonist: qHTS; D(3) dopamine receptor (Homo sapiens), P35462; D3R DiscoveRx beta-arrestin cells, luminescence, 90 min; max activation, %; actives 0.58% (n = 410,000); in the data active means max activation above about 30%; further: 0% is about no effect
Target sequence (P35462 whole entry, looked up): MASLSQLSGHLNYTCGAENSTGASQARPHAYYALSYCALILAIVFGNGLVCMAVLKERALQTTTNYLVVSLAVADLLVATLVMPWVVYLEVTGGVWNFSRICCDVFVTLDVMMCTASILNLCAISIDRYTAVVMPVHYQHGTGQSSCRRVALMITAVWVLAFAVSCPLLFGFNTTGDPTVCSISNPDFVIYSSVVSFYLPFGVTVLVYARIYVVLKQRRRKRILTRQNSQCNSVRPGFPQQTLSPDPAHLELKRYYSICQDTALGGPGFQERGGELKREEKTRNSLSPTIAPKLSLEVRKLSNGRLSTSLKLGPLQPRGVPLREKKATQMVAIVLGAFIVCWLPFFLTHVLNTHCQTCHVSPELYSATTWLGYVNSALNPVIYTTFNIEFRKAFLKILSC
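Agonist-mode cell screen: cells plated at 1500/well and incubated overnight at 37 °C, then exposed to library compounds for 90 min at 37 °C. Detection reagent was added for 30–60 min at room temperature, and luminescence was read.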
DRD3 antagonist = qHTS of D3 Dopamine Receptor Antagonist: qHTS; max response, negative = inhibition, %; actives 2.5% (n = 360,000); D3R cells, DiscoveRx beta-arrestin luminescence, antagonist mode; active compounds read low; in the data active means max response below about -50%; inconclusive means no clear call, values can overlap the other calls; further: on the % scale 0 is the no-effect control and ±100 the full control effect
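Cells expressing the human receptor were seeded at 1500 cells/well, incubated overnight at 37 degrees C in 5% CO2, then exposed to library compounds with dopamine controls for 90 minutes at 37 degrees C before luminescent detection.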
SW480 rerep = A quantitative high throughput screen for small molecules that induce DNA re-replication in SW480 colon adenocarcinoma cells; SW480 DNA re-replication, Hoechst DNA content imaging, 48 h; Potency, µM (doses to about 46.1 µM), for inactives: at the highest dose re-replication activation, hits mostly activators; actives 1.8% (n = 340,000); further: potency means the concentration at half of the fitted maximal effect; % of control where 0% means no effect; nearly all actives have a fitted effect of over 55% in size
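Treated cells incubate 48 hr (37 C, 5% CO2), are stained 40 min with Hoechst, and nuclear fluorescence is enumerated; a rise in nuclei with high DNA signal marks re-replication.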
MCF10A rerep = A quantitative high throughput screen for small molecules that induce DNA re-replication in MCF 10a normal breast cells. MCF 10A DNA re-replication, Hoechst nuclear intensity, 48 h. Potency, µM (doses to about 46.1 µM), for inactives: at the highest dose activity, positive = re-replication, actives largely listed as activators. actives 2.9% (n = 350,000). AID 624296, 2012; further: potency means the concentration at half of the fitted maximal effect; % of control where 0% means no effect; nearly all actives have a fitted effect of over 50% in size
An asterisk follows results filed as active; i = inactive; ? = inconclusive; · = no result shown; [ ] = dose if it differs, or a comment. Unless noted, the call rests on the fitted dose curve; in most records, active means well fitted curve in the direction sought with a large enough effect; inconclusive means small, poorly fitted or top-dose-only effect, or another doubt; inactive means no such curve, though single readings can be large; an effect the other way counts as inactive or inconclusive.

SMILES	KB-V1 cytotox	KB-3-1 tox	D3 ag	DRD3 antagonist	SW480 rerep	MCF10A rerep
O=[N+]([O-])c1ccc(C2Oc3ccccc3C3CC(c4ccccc4)=NN32)s1 (configuration not stated)	·	·	·	·	23µM*	15µM*
CCOc1cc(C)c(S(=O)(=O)Nc2ccc3cn[nH]c3c2)cc1C	?	21µM*	20	20	-1%	-2%
C=CCNC(=O)c1c(N)n(-c2cccc(S(N)(=O)=O)c2)c2nc3ccccc3nc12	i	?	-2	0	4.1µM*	3.3µM*
c1ccc2nc3c(nc2c1)c1ccccc1n3CCN1CCOCC1	?	i	6	6	?	18µM*
CC12CCC(O)CC1=CCC1C2CCC2(C)C3=NN=CC3CC12 (configuration not stated)	?	?	23	136	?	18µM*
O=S1(=O)CCC(NC(=S)Nc2ccccc2)C1 (configuration not stated)	i	i	8	0	4.1µM*	1%
CN1CCN(Cc2nc(Cc3ccccc3)no2)CC1c1ccccc1 (configuration not stated)	?	i	-6	3	1%	2%
Cn1c(C(=O)NCCN2CCOCC2)cc2c(=O)n(C)c3ccccc3c21	i	i	3	-1	-2%	0%
Cc1ccc2oc3c(c(=O)c2c1)C1(C(=O)N(C)c2ccccc21)N(CCCO)C3=O (configuration not stated)	i	i	2	·	·	·
CC(C)=CCN1CCN(C/C(Cl)=C/c2ccccc2)CC1CCO (configuration not stated)	i	i	-19	-63*	-1%	16%
Cc1cccc(C(=O)Nc2cc(-c3ccccc3F)nn2-c2ccccc2)c1	i	i	-1	·	·	·
O=C(N/N=C/c1cc([N+](=O)[O-])ccc1O)c1cc(-c2ccccc2)nc2ccccc12	i	?	7	4	?	?
CCCn1c(SCC(=O)N2CCN(c3ccccc3)CC2)nc2ccccc2c1=O	i	i	8	16	-8%	16%
COc1ccc(N2CCN(c3ncnc4scc(-c5ccc(C)cc5)c34)CC2)cc1	?	?	3	16	?	23µM*
Cc1ccc(-c2nc(CSCC(=O)NCc3cccnc3)c(C)o2)cc1	3.7µM*	?	8	19	0%	0%
COC(=O)CN1C(=O)CSc2ccc(S(=O)(=O)Nc3cccc(Br)c3)cc21	·	·	6	·	·	·
O=C(NCc1ccc(F)cc1)c1cc(C2CCCCN2C(=O)c2ccc3c(c2)CCO3)on1 (configuration not stated)	?	21µM*	-8	0	·	·
CC(C)(C)OC(=O)N1CCC(c2c(C(=O)N3CCN(C(=O)c4ccco4)CC3)cnn2-c2cccc(F)c2)CC1	i	i	-6	·	·	·
Cc1cc2ccccc2n1CCNC(=O)C1CCCC1	18µM*	i	-3	5	-4%	-1%
CCOC(=O)c1cc2c(C)n(-c3ccc(C)cc3)c(C)c2ccc1=O	5.8µM*	21µM*	-8	-11	?	12%
Cc1ccc(-c2nc(C)c(CCNS(=O)(=O)c3ccc(F)c(C(F)(F)F)c3)s2)cc1	?	?	0	·	·	·
c1ccc(N2CCN(c3nc4ccccc4n4cnnc34)CC2)cc1	?	i	0	31	-15%	-6%
COc1ccc(CNC(=O)C2CCC(=O)N(CCCN3CCCC3=O)C2)c(OC)c1 (configuration not stated)	?	i	33*	19	-1%	0%
CCOc1ccc(NC(=O)CC2C(=O)N(c3ccc(C)cc3)C(=O)N2CCC2=CCCCC2)cc1 (configuration not stated)	i	i	-5	·	·	·
COc1cc2c(cc1OC)CN(CCC(=O)c1ccc(Br)cc1)CC2	i	i	-18	-53*	-3%	-15%
SMILES	KB-V1 cytotox	KB-3-1 tox	D3 ag	DRD3 antagonist	SW480 rerep	MCF10A rerep
Cc1ccccc1CNC(=O)c1ccc2c(c1)c(C)c(C)n2C	i	i	1	·	·	·
Cc1ccc(NC(=O)CN2C(=O)c3cccnc3Sc3ccccc32)c(Br)c1	·	·	2	·	·	·
Clc1cccc(-c2nnc(SCc3nc4ccccc4[nH]3)n2Cc2ccco2)c1	?	i	-7	2	6%	?
COCC(=O)Nc1sc2c(c1C(=O)OC)CCCC2	i	i	2	13	-3%	-181%[0.0737 µM]
C=CCSc1nc(-c2ccc3c(c2)OCO3)cc(C(F)(F)F)c1C#N	i	i	3	-7	7.3µM*	15%
Cc1ccc(CCNC(=O)Cn2nc(-c3ccc(C)cc3)ccc2=O)cc1	·	·	-15	·	·	·
O=C(Nc1nccs1)c1ccc(S(=O)(=O)NCc2cccs2)cc1	18µM*	i	0	-11	28%	?
CCCC(C)c1nnc(NC(=O)C2CCCO2)s1 (configuration not stated)	i	i	-6	6	21µM*	5.2µM*
Cc1c(C(=O)Nc2cccc(C(F)(F)F)c2)oc2ccc(S(=O)(=O)N3CCOCC3)cc12	i	i	64*	6	-8%	5%
C=CCOCC(O)Cn1c(N2CCCC2)nc2c1c(=O)n(C)c(=O)n2C (configuration not stated)	i	i	5	12	-36%	1.3µM*
COc1ccccc1OCCn1c(-c2ccc(Br)cc2)nc2ccccc2c1=O	i	i	-5	·	·	·
O=C(CSc1nc2c([nH]c3ccccc32)c(=O)n1-c1cccc(Cl)c1)N1CCc2ccccc21	i	i	1	·	·	·
O=C(NC(=S)N1CCN(c2ccccn2)CC1)c1ccccc1	?	i	0	6	?	-2%
COc1cccc(N2CCN(C(=O)C3CCN(S(=O)(=O)c4c(C)noc4/C=C/c4ccccc4F)CC3)CC2)c1	·	·	0	·	·	·
O=C(Nc1ccc2c(c1)OCCO2)N1CCN(c2ccc(F)cc2)CC1	21µM*	?	-1	-8	2%	10%
